From the supplement of paper PMC13380429

How the values were obtained:
[1] = test system: Vero E6 infected with SARS-CoV-2; experiment: morphology score (similarity to uninfected cells); higher = more like uninfected cells; settings: 24 h
[2] = test system: Vero E6 infected with SARS-CoV-2; experiment: SARS-CoV-2 infection rate relative to infected DMSO; higher = more infection, active = 60 or less; settings: 24 h

SMILES | morphology score [1] | SARS-CoV-2 infection rate [2]
CN1CCC(=C2c3ccccc3C=Cc3ccccc32)CC1 [cyproheptadine] (0.833333 µM) | 0.0226 | 102% (inactive)
CC12CCC(CC1=O)C2(C)C (stereo not drawn) [camphor-(+)] (10 µM) | 0.101 | 107% (inactive)
CC(SC(=O)c1cccs1)C(=O)NCC(=O)O (configuration not stated) [stepronin] (10 µM) | -0.0157 | 113% (inactive)
C[C@]12CC[C@H](O)C[C@H]1CC[C@@H]1[C@@H]2CC[C@]2(C)[C@@H](C3=CC(=O)OC3)CC[C@]12O [digitoxigenin] (0.833333 µM) | -0.0679 | 108% (inactive)
Cc1nc2ccccn2c(=O)c1CCN1CCC(C(=O)c2ccc(F)cc2)CC1 [pirenperone] (10 µM) | 0.172 | 108% (inactive)
OC(c1cc(C(F)(F)F)nc2c(C(F)(F)F)cccc12)C1CCCCN1 (configuration not stated) [mefloquine] (0.833333 µM) | -0.113 | 112% (inactive)
Cc1onc(-c2ccccc2)c1-c1ccc(S(N)(=O)=O)cc1 [valdecoxib] (10 µM) | -0.0646 | 98.5% (inactive)
Cc1cc(C)c(NC(=O)C2CC3CCC2C3)c(C)c1 (configuration not stated) (10 µM) | -0.102 | 102% (inactive)
Clc1ccccc1C(c1ccccc1)(c1ccccc1)n1ccnc1 [clotrimazole] (10 µM) | 0.254 | 78.5% (inactive)
CCCn1c(=O)c2nc(C34CC5CC(CC3C5)C4)[nH]c2n(CCC)c1=O (10 µM) | 0.134 | 94% (inactive)
O=C(O[C@H]1C[C@H]2CC[C@@H](C1)[N+]21CCCC1)C(O)(c1ccccc1)c1ccccc1 [trospium] (10 µM) | 0.0583 | 102% (inactive)
CCOC(=O)C1=CCCC[C@H]1S(=O)(=O)Nc1ccc(F)cc1Cl [resatorvid] (10 µM) | 0.0683 | 99.5% (inactive)
CC(=O)NCC(=O)N[C@H](CCC(=O)O)C(=O)O [N-acetylglycyl-D-glutamic-acid] (10 µM) | 0.127 | 98% (inactive)
c1ccc(C2CC2)c(OCC2=NCCN2)c1 [cirazoline] (10 µM) | 0.0206 | 102% (inactive)
CC1(C)O[C@@H]2C[C@H]3[C@@H]4C[C@H](F)C5=CC(=O)C=C[C@]5(C)[C@H]4[C@@H](O)C[C@]3(C)[C@]2(C(=O)CO)O1 [flunisolide] (10 µM) | 0.103 | 109% (inactive)
CN1CCN(C(c2ccccc2)c2ccc(Cl)cc2)CC1 (configuration not stated) [chlorcyclizine] (10 µM) | 0.134 | 102% (inactive)
NCCC(Oc1ccc(C(F)(F)F)cc1)c1ccccc1 (configuration not stated) [norfluoxetine] (10 µM) | 0.568 | 59% (active)
COc1nc(N)nc2c1ncn2[C@@H]1O[C@H](CO)[C@@H](O)[C@@H]1O [nelarabine] (10 µM) | -0.0124 | 109% (inactive)
CN1CCN(c2cccc(Nc3nc4c(-c5ccc(S(C)(=O)=O)cc5)cccn4n3)c2)CC1 (0.833333 µM) | 0.157 | 106% (inactive)
CN(C)CCN1C(=O)c2cccc3cc(N)cc(c23)C1=O [amonafide] (0.833333 µM) | 0.15 | 102% (inactive)
O=C(O)c1cc2occc2[nH]1 (10 µM) | -0.103 | 109% (inactive)

SMILES | morphology score [1] | SARS-CoV-2 infection rate [2]
CCc1nn(CCO)c(CC)c1Oc1cc(C#N)cc(C#N)c1 [lersivirine] (10 µM) | 0.162 | 97% (inactive)
CCOC(=O)CNC(=O)[C@@H]1CCCN1C(=O)Cc1ccccc1 (10 µM) | -0.0562 | 104% (inactive)
COc1ccc(-c2cc(C(F)F)nn2-c2ccc(S(N)(=O)=O)cc2)cc1F [deracoxib] (10 µM) | 0.112 | 112% (inactive)
CCOC(=O)[C@H](CCc1ccccc1)N[C@@H](C)C(=O)N1[C@H](C(=O)O)C[C@H]2CCCC[C@@H]21 [trandolapril] (10 µM) | 0.00679 | 106% (inactive)
CC[N+](CC)(CC)CC(=O)Nc1c(C)cccc1C (10 µM) | 0.0409 | 104% (inactive)
Cc1c(C(=O)NN2CCOCC2)nn(-c2ccc(Cl)cc2Cl)c1-c1ccc(I)cc1 (10 µM) | 0.11 | 87.5% (inactive)
CN1CC(=O)NC1=N [creatinine] (10 µM) | 0.0578 | 99.5% (inactive)
CS(=O)(=O)c1ccc(C2=C(c3ccccc3)C(=O)OC2)cc1 [rofecoxib] (10 µM) | 0.0705 | 96.5% (inactive)
c1ccc(N2CCN(CCCOc3ccc4c(c3)OCO4)CC2)cc1 (10 µM) | 0.0822 | 101% (inactive)
O=C(Cc1ccc(-c2ccc(OCCN3CCOCC3)cc2)cn1)NCc1ccccc1 (10 µM) | -0.5 | 112% (inactive)
CCOc1cc(N)c(Cl)cc1C(=O)NCC1CN(Cc2ccc(F)cc2)CCO1 (configuration not stated) [mosapride] (10 µM) | 0.33 | 89.5% (inactive)
COc1ccc(C(=O)NCc2ccc(OCCN(C)C)cc2)cc1OC [itopride] (10 µM) | 0.19 | 90.5% (inactive)
CC1OC2(CS1)CN1CCC2CC1 (configuration not stated) [cevimeline] (10 µM) | 0.0787 | 98% (inactive)
CCCC(C)C1(CC)C(=O)NC(=O)NC1=O (configuration not stated) [pentobarbital] (10 µM) | 0.0334 | 100% (inactive)
CN(N=O)C(=O)N[C@@H](C=O)[C@@H](O)[C@H](O)[C@H](O)CO [streptozotocin] (10 µM) | 0.0397 | 96% (inactive)
Cc1cc(SCc2sc(-c3ccc(C(F)(F)F)c(F)c3)nc2C)ccc1OCC(=O)O (10 µM) | 0.143 | 99.5% (inactive)
C#C[C@]1(O)CC[C@H]2[C@@H]3CCC4=CC(=NO)CC[C@@H]4[C@H]3CC[C@@]21CC (mixture of isomers) [norelgestromin] (10 µM) | -0.0918 | 108% (inactive)
CC(=O)OCC1=C(C(=O)O)N2C(=O)[C@@H](N)[C@H]2SC1 [7-aminocephalosporanic-acid] (10 µM) | -0.0363 | 104% (inactive)
O=C1[C@@H]2[C@H]3CC[C@H](C3)[C@@H]2C(=O)N1C[C@@H]1CCCC[C@H]1CN1CCN(c2nsc3ccccc23)CC1 [lurasidone] (10 µM) | 0.0507 | 96.5% (inactive)
Clc1ccc(C(Cn2ccnc2)OCc2c(Cl)cccc2Cl)c(Cl)c1 (configuration not stated) [isoconazole] (10 µM) | 0.222 | 104% (inactive)
C[C@@H]([C@H](O)c1ccc(O)cc1)N1CCC(Cc2ccccc2)CC1 (racemic) [ifenprodil] (10 µM) | 0.0632 | 100% (inactive)

SMILES | morphology score [1] | SARS-CoV-2 infection rate [2]
CC(=O)N[C@@H](CC(C)C)C(=O)O [acetyl-l-leucine] (10 µM) | 0.134 | 94.5% (inactive)
CCOC(=O)C1=C(C)NC(C)=C(C(=O)OCC)C1c1ccccc1/C=C/C(=O)OC(C)(C)C [lacidipine] (10 µM) | 0.101 | 106% (inactive)
CCC(Cc1c(I)cc(I)c(N)c1I)C(=O)O (configuration not stated) [iopanic-acid] (10 µM) | -0.136 | 116% (inactive)
C=CC[N@@+]12CC[C@@]34c5ccccc5N5/C=C6/[C@H]7C[C@H]8[C@@]9(CC[N@@+]8(CC=C)C/C7=C/CO)c7ccccc7N(/C=C(/[C@@H](C[C@@H]31)/C(=C\CO)C2)[C@H]54)[C@@H]69 [alcuronium] (10 µM) | -0.108 | 114% (inactive)
CC(C)[N+](C)(CCC(C(N)=O)(c1ccccc1)c1ccccc1)C(C)C [isopropamide-iodide] (10 µM) | 0.192 | 100% (inactive)
CN=c1nc(-c2ccccc2)n(-c2ccccc2)s1 (10 µM) | -0.0414 | 97.5% (inactive)
O=C(Oc1ccc([N+](=O)[O-])cc1)N1CCN(Cc2cccc(Oc3ccccc3)c2)CC1 (10 µM) | 0.162 | 95.5% (inactive)
O=C1C=C2C=C[C@@H]3C[C@@]2(O1)[C@H]1CCCCN31 [securinine] (10 µM) | 0.327 | 85.5% (inactive)
CN(CCOc1ccc(C[C@H](Nc2ccccc2C(=O)c2ccccc2)C(=O)O)cc1)c1ccccn1 (10 µM) | 0.317 | 70% (inactive)
CC(NCCC(c1ccccc1)c1ccccc1)c1ccccc1 (configuration not stated) [fendiline] (10 µM) | 0.771 | 44% (active)
C[N+](C)(C)CCOC(N)=O [carbachol] (10 µM) | -0.148 | 101% (inactive)
O=C(c1cn(Cc2cncn2Cc2ccc(Br)cc2)cc1-c1cccc2ccccc12)N1CCOCC1 (0.833333 µM) | 0.342 | 94.5% (inactive)
O=c1[nH]c(=O)n([C@H]2C[C@H](O)[C@@H](CO)O2)cc1C(F)(F)F [trifluridine] (0.833333 µM) | 0.175 | 101% (inactive)
CC1=C(/C=C/C(C)=C/C=C/C(C)=C/C=C/C=C(C)/C=C/C=C(C)/C=C/C2=C(C)CCCC2(C)C)C(C)(C)CCC1 [beta-carotene] (10 µM) | 0.0662 | 112% (inactive)
CN(C)CCCCC(=O)Nc1ccc(NC(=S)NC(=O)c2ccc(C(C)(C)C)cc2)cc1 [tenovin-6] (0.833333 µM) | -0.102 | 86% (inactive)
N=C1NC(=O)/C(=C/c2ccc(O)cc2)S1 [mirin] (10 µM) | -0.0277 | 112% (inactive)
CCc1cc(-c2[nH]nc(C)c2-c2ccc3c(c2)OCCO3)c(O)cc1O (0.833333 µM) | 0.075 | 114% (inactive)
O=C(CCCCCCNC(=O)c1cnc(N(c2ccccc2)c2ccccc2)nc1)NO (0.833333 µM) | -0.13 | 106% (inactive)
CCCCc1nc(Cl)c(C(=O)O)n1Cc1ccc(-c2ccccc2-c2nn[nH]n2)cc1 [carboxylosartan] (10 µM) | -0.00666 | 106% (inactive)
